Here are results for 26 molecules from PubChem BioAssay (EPA / NIEHS).

Several values for one entry are separate records, joined by “and”; a condition that tells them apart may be missing. Equal entries are not always repeated. Inconclusive results are not listed. More than one record can exist for a structure, and the calls need not agree. Activity calls are given as the source filed them. Rule for the calls: active = hit-call score of the fitted dose curve at least 0.9, where 1 is the maximum; inconclusive = response in the unintended direction; inactive = score below 0.9.

Cytochrome P450 3A4 (Homo sapiens), sequence (P08684 whole entry, looked up): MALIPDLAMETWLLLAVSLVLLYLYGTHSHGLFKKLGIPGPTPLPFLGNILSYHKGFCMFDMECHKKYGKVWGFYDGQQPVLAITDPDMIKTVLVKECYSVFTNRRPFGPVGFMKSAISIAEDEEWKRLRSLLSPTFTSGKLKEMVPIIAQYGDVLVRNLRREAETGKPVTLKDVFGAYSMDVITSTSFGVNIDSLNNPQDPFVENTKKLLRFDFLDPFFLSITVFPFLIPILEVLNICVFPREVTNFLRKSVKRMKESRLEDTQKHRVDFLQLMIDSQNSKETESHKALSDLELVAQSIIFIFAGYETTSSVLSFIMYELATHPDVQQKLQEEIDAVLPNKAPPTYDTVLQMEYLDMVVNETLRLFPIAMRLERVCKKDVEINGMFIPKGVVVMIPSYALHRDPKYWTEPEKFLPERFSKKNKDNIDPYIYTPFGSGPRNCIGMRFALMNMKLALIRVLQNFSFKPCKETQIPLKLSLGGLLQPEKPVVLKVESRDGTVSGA

Read-out in the experiment: Cytochrome P450 3A4 (Homo sapiens) (UniProt P08684)
Briefly: CLD_CYP3A4_24hr: CellzDirect (CLD) Gene Expression Assay for xenobiotic metabolism (CYP3A4) at 24 hours (AID 2283689). The method, boiled down:
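Primary human hepatocytes from two donors dosed daily with fresh compound for two days, 0.2% DMSO vehicle. CYP3A4 mRNA at 24 hr by qNPA chemiluminescence; gain-of-signal fit versus DMSO, cytotoxicity flagged by morphology.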
In general, AC50 refers to the concentration at which the activity in the assay is half-maximal. For the molecule `CC1COC(Cn2cncn2)(c2ccc(Oc3ccc(Cl)cc3)cc2Cl)O1` (stereo not drawn), the AC50 was 1.9 µM (active).
As for `C=CC1(C)OC(=O)N(c2cc(Cl)cc(Cl)c2)C1=O` (stereo not drawn), the molecule was called inactive.
With `CCCC1COC(Cn2cncn2)(c2ccc(Cl)cc2Cl)O1` (stereo not drawn), the AC50 is 1.59 µM (active).
On the same count and under the same terms, the figure for `CCc1nn(C)c(C(=O)NCc2ccc(C(C)(C)C)cc2)c1Cl` is 20 µM (active).
In the case of `Cc1cc(Cl)ccc1OCC(=O)O`, the molecule was classed as inactive.
Same read-out and setting: then `COC(=O)c1ccccc1C(=O)OC`, with “inactive”.
As for `CCOc1cc(Oc2ccc(C(F)(F)F)cc2Cl)ccc1[N+](=O)[O-]`, the half-maximal activity concentration (AC50) is 20 µM (active).
In the case of `Oc1ccccc1-c1ccccc1`, the outcome was inactive.
On the same count and under the same terms, then `CON(C)C(=O)Nc1ccc(Cl)c(Cl)c1`, with “inactive”.
For `C#CCOS(=O)OC1CCCCC1Oc1ccc(C(C)(C)C)cc1` (stereo not drawn), the AC50 is 1.89 µM (active).
Turning to `CCOP(=S)(OCC)SCn1c(=O)oc2cc(Cl)ccc21`, the molecule was called inactive.
Consider `Cc1c(F)c(F)c(COC(=O)C2C(/C=C(\Cl)C(F)(F)F)C2(C)C)c(F)c1F` (stereo not drawn), for which the AC50 is 5.74 µM (active).
Still for that read-out and setting: the figure for `CCCN(CCC)c1c([N+](=O)[O-])cc(S(N)(=O)=O)cc1[N+](=O)[O-]` is 11.1 µM (active).
In the case of `COc1nc(C)nc(NC(=O)NS(=O)(=O)c2ccccc2Cl)n1`, the result was inactive.
On to `COC(=O)N(OC)c1ccccc1COc1ccn(-c2ccc(Cl)cc2)n1`, for which the AC50 is 3.73 µM (active).
As for `CCON=C(CC)C1=C(O)CC(c2c(C)cc(C)cc2C)CC1=O` (stereo not drawn), the result was inactive.
For `CC(C)(C)c1ccc(CSc2cnn(C(C)(C)C)c(=O)c2Cl)cc1`, the AC50 is 39.3 µM (active).
Take `CCOC(=O)CC(SP(=S)(OC)OC)C(=O)OCC` (stereo not drawn): the call was inactive.
For the molecule `COc1nc(C)nc(NC(=O)NS(=O)(=O)c2ccccc2CCC(F)(F)F)n1`, the AC50 is 36.7 µM (active) and 5.29 µM (active); the call was inactive.
With `CC1=C(C(=O)Nc2ccccc2)SCCO1`, the AC50 is 6.76 µM (active).
Consider `O=C(Nc1ccccc1)Nc1ccnc(Cl)c1`, for which the molecule was classed as inactive.
Still for that read-out and setting: then `O=C(O)c1nc(Cl)ccc1Cl`, with “inactive”.
The same measure, in the same setting: then `CC(C)C1(C)N=C(c2nc3ccccc3cc2C(=O)O)NC1=O` (stereo not drawn), with “inactive”; and `CNC(=O)ON=CC(C)(C)SC`, with “inactive”; and `CN(C)C(=S)SSC(=S)N(C)C`, with “inactive”.
For `COC(=O)C(C)Oc1ccc(Oc2ccc(Cl)cc2Cl)cc1` (stereo not drawn), the AC50 is 5.43 µM (active) and the call was inactive.
